# Data reported in PubChem BioAssay (Tox21).
# Results filed as inconclusive are left out. Active and inactive are the calls of the source. Calls follow the shape of the dose curve; as a rule, active = well fitted cell-killing curve with a large enough effect in the repeat runs; inconclusive = weak or mixed curves, or effect the other way; inactive = flat fitted curve, though single readings scatter.
# Test: qHTS assay to identify small molecule that activate the aryl hydrocarbon receptor (AhR) signaling pathway - cell viability counter screen (AID 743086);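 also: HepG2 liver cells carrying the AhR DRE luciferase reporter; nearly all actives have a fitted effect of over 45% in size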
# Details: HepG2-AhR-luc viability, CellTiter-Fluor, 24 h; series mostly up to 70.3 µM; viability change, negative = cytotoxic: at the top concentration
# How it was run: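 HepG2-AhR-luc (HG2L7.5c1) cells, 4000/well, treated 24 h at 37 C with compound; viability measured as CellTiter-Fluor fluorescence after 30 min in the same wells as the luciferase read.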
# % is scaled to controls: 0 for no effect and ±100 for the full control effect.
SMILES,"viability change, negative = cytotoxic",Potency
CC(CN)CCCN (stereo unspecified),1.99% (inactive),–
CCN(CCO)CCCC(C)Nc1ccnc2cc(Cl)ccc12 (stereo unspecified),-2.66% (inactive),–
CC(C)(C)c1cc(CO)cc(C(C)(C)C)c1O,-1.79% [at 95 µM] (inactive),–
CC(=O)O[C@H]1C[C@@H]2CC[C@@H]3[C@H](CC[C@@]4(C)[C@H]3C[C@H]([N+]3(C)CCCCC3)[C@@H]4OC(C)=O)[C@@]2(C)C[C@@H]1N1CCCCC1,-3.52% (inactive),–
CC(C)CCCC(C)CCO (stereo unspecified),6.03% (inactive),–
CC(=O)NCCCS(=O)(=O)O,–,inactive
CCCCC(CC)(CO)CO,7.1% (inactive),–
N#CCCNCCC#N,17.7% [at 95 µM] (inactive),–
CCCCOC(=O)c1ccccc1C(=O)OCC(CC)CCCC (stereo unspecified),7.3% (inactive),–
CCOc1ccc2[nH]cc(C(=O)NCc3ccccc3)c(=O)c2n1,2.76% (inactive),–
CC(=O)Nc1ccc(/C=N/NC(N)=S)cc1,–,inactive
CCCCCCCCC(CO)CCCCCC (stereo unspecified),-0.74% (inactive),–
CCCC[C@H]1CN(CC2CCOCC2)C(=O)OC12CCN(C1(C)CCN(C(=O)c3c(C)ncnc3C)CC1)CC2,-4.59% (inactive),–
CCCCOC(O)CC (stereo unspecified),-5.79% (inactive),–
O=C1CCCCCO1,9.63% [at 95 µM] (inactive),–
CC(=O)OCCc1ccccc1,9.36% (inactive),–
CCCCc1cc2ccccc2c(OCCN(C)C)n1,-0.467% [at 32.5 µM] (inactive),–
O=c1[nH]cnc2ccccc12,-6.34% [at 95 µM] (inactive),–
CN1CCC[C@@H]1c1cccnc1,6.54% (inactive),–
COCCOCCOCCOCCOC,14.5% (inactive),–
CC(C)c1ccccc1C(C)C,-2.2% (inactive),–
N#CCc1cccc(C(F)(F)F)c1,-13.3% (inactive),–
Nc1nc(N)c(-c2ccccc2)s1,27.2% (inactive),–
CNS(=O)(=O)Cc1ccc2[nH]cc(CCN(C)C)c2c1,-0.891% (inactive),–
O=C(O)C1CCC(C(=O)O)CC1 (stereo unspecified),-6.21% (inactive),–
C=C(C)C(=O)OC(C)C,-9.43% (inactive),–
